Measurements reported in PubChem BioAssay (NCI).
The panel holds about 83,000 compounds, 20% with a hit somewhere; the sample as a whole holds those more often.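 Each cell line was grown in a 96-well plate and treated with one concentration of compound for 48 hours. Values below 10 were considered active.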 The source made the active and inactive calls.

Tests used:
Assay in all cases: NCI-60 one-dose screen, 48 h (100 = growth as untreated, 0 = no growth, -100 = all killed)
Conditions in all cases: 10 µM unless noted
NCI-H23 lung = system: NCI-H23 lung
NCI-H226 lung = system: NCI-H226 lung
NCI-H322M lung = system: NCI-H322M lung
HOP-62 NSCLC = system: HOP-62 NSCLC
NCI-H460 lung = system: NCI-H460 lung
HOP-92 NSCLC = system: HOP-92 NSCLC
NCI-H522 lung = system: NCI-H522 lung
A549/ATCC NSCLC = system: A549/ATCC NSCLC
786-0 renal = system: 786-0 renal
COLO 205 colon = system: COLO 205 colon

Measured: growth

O=C(O)CCCN1C(=O)CSC1=S
inactive: NCI-H23 lung 104% | NCI-H226 lung 111% | NCI-H322M lung 100% | HOP-62 NSCLC 103% | NCI-H460 lung 101% | HOP-92 NSCLC 103% | NCI-H522 lung 93.3% | A549/ATCC NSCLC 105% | 786-0 renal 102% | COLO 205 colon 120%

COC(=O)c1c(C)nc(C)c2c1C(=O)C(Br)=C(NCCN1CCOCC1)C2=O
inactive: NCI-H23 lung 89% | NCI-H226 lung 107% | NCI-H322M lung 96.2% | HOP-62 NSCLC 133% | NCI-H460 lung 88.6% | HOP-92 NSCLC 118% | NCI-H522 lung 102% | A549/ATCC NSCLC 98.6% | 786-0 renal 101% | COLO 205 colon 56.5%

Cc1c2ccncc2c(C)c2c1c1ccccc1n2CCCCCC(=O)O
inactive: NCI-H23 lung 84.7% | NCI-H226 lung 75.6% | NCI-H322M lung 96.1% | HOP-62 NSCLC 83% | NCI-H460 lung 97.1% | HOP-92 NSCLC 80.6% | NCI-H522 lung 101% | A549/ATCC NSCLC 89.8% | 786-0 renal 103% | COLO 205 colon 109%

COC1CC(O)C2=C(CC3C(/C(C)=C\CC=C(C)C)CCC3(C)O2)C1=O (stereo not given)
inactive: NCI-H23 lung 97.9% | NCI-H226 lung 101% | NCI-H322M lung 101% | HOP-62 NSCLC 105% | NCI-H460 lung 104% | HOP-92 NSCLC 97.5% | NCI-H522 lung 90.1% | A549/ATCC NSCLC 95.2% | 786-0 renal 103% | COLO 205 colon 119%

C=C(C)Cn1c(SCC(=O)c2cccs2)nc2sc3c(c2c1=O)CCCC3
active: NCI-H460 lung 8.41%
inactive: NCI-H23 lung 72.8% | NCI-H226 lung 58.3% | NCI-H322M lung 67.9% | HOP-62 NSCLC 73.5% | HOP-92 NSCLC 92.4% | NCI-H522 lung 58.1% | A549/ATCC NSCLC 41.1% | 786-0 renal 52.6% | COLO 205 colon 43.6%

CCOC(=O)/C=C1\S/C(=N\Nc2cc(=O)[nH]c3ccc(OC)cc23)N(c2ccccc2)C1=O
inactive: NCI-H23 lung 94% | NCI-H226 lung 93.2% | NCI-H322M lung 101% | HOP-62 NSCLC 97.5% | NCI-H460 lung 110% | HOP-92 NSCLC 89.7% | NCI-H522 lung 83.3% | A549/ATCC NSCLC 104% | 786-0 renal 94.4% | COLO 205 colon 95.7%

CC(C)C(=O)Nc1ncc(C(=O)NCCN(Cc2ccccc2)C(=O)c2ccc(S(=O)(=O)Nc3ccccc3)cc2)s1
inactive: NCI-H23 lung 97.3% | NCI-H226 lung 98% | NCI-H322M lung 98.9% | HOP-62 NSCLC 94.3% | NCI-H460 lung 99.8% | HOP-92 NSCLC 106% | NCI-H522 lung 83.6% | A549/ATCC NSCLC 103% | 786-0 renal 96.6% | COLO 205 colon 118%

CCCN1C(=O)N(CCC)C2C1NC(=S)N2/N=C/C=C/c1ccccc1OC (stereo not given)
active: NCI-H460 lung 6.85% | NCI-H522 lung -11.3%
inactive: NCI-H23 lung 36.4% | NCI-H226 lung 55.4% | NCI-H322M lung 44.6% | HOP-62 NSCLC 38.7% | HOP-92 NSCLC 77.4% | A549/ATCC NSCLC 13.1% | 786-0 renal 35.6% | COLO 205 colon 17.6%

CCOC(=O)C1=CCC(n2cc(F)c(=O)[nH]c2=O)O1 (stereo not given)
inactive: NCI-H23 lung 101% | NCI-H226 lung 103% | NCI-H322M lung 127% | HOP-62 NSCLC 122% | NCI-H460 lung 97.8% | HOP-92 NSCLC 107% | NCI-H522 lung 112% | A549/ATCC NSCLC 102% | 786-0 renal 107% | COLO 205 colon 109%

CCCCCCCCCCCCCC[n+]1ccc2c(C)c3c(c(C)c2c1)c1cc(O)ccc1n3CC
active: NCI-H23 lung -64% | NCI-H226 lung -40.5% | NCI-H322M lung -62% | HOP-62 NSCLC -57.1% | NCI-H460 lung -67.7% | HOP-92 NSCLC -84.4% | NCI-H522 lung -42.9% | A549/ATCC NSCLC 7.99% | 786-0 renal -73.4% | COLO 205 colon -69.9%

COc1ccc(C(=O)C2OC3=C(C(=O)CC(C)(C)C3)C2c2cccc(Oc3ccccc3)c2)cc1 (stereo not given)
inactive: NCI-H23 lung 97% | NCI-H226 lung 86.9% | NCI-H322M lung 95.1% | HOP-62 NSCLC 97% | NCI-H460 lung 96.9% | HOP-92 NSCLC 76.4% | NCI-H522 lung 76.3% | A549/ATCC NSCLC 85.7% | 786-0 renal 93% | COLO 205 colon 110%

c1ccc2[nH]c(-c3ccc(-c4nccc5c4[nH]c4ccccc45)cc3)nc2c1
inactive: NCI-H23 lung 69.1% | NCI-H226 lung 77.4% | NCI-H322M lung 58.7% | HOP-62 NSCLC 86.1% | NCI-H460 lung 42.9% | HOP-92 NSCLC 92.4% | NCI-H522 lung 27.3% | A549/ATCC NSCLC 45.7% | COLO 205 colon 44.9%
active: 786-0 renal 2.97%

COc1cc(C(=O)c2c(-c3ccccc3)oc3ccccc23)cc(OC)c1O
inactive: NCI-H23 lung 43.2% | NCI-H226 lung 52.8% | NCI-H322M lung 53.4% | HOP-62 NSCLC 38.2% | NCI-H460 lung 13.9% | HOP-92 NSCLC 55.4% | NCI-H522 lung 40.2% | A549/ATCC NSCLC 47.3% | 786-0 renal 35.6% | COLO 205 colon 123%

CCCN1C2CCC1/C(=C\c1ccc(OC)cc1)C(=O)/C2=C/c1ccc(OC)cc1
inactive: NCI-H23 lung 67.5% | NCI-H226 lung 71.5% | NCI-H322M lung 92% | HOP-62 NSCLC 89.1% | NCI-H460 lung 76.9% | HOP-92 NSCLC 58.1% | NCI-H522 lung 51.2% | A549/ATCC NSCLC 72.6% | 786-0 renal 85.2% | COLO 205 colon 76%

CN1CCN(Cn2nc(-c3cc(Cl)cc(Cl)c3Cl)oc2=S)CC1
inactive: NCI-H23 lung 90% | NCI-H226 lung 96% | NCI-H322M lung 101% | HOP-62 NSCLC 93.9% | NCI-H460 lung 102% | HOP-92 NSCLC 119% | NCI-H522 lung 91.1% | A549/ATCC NSCLC 104% | 786-0 renal 94.5% | COLO 205 colon 110%

Cc1c(C)c2c(c(C)c1OC(=O)CCC(=O)[O-])CCC(C)(CCCCCCCCCCC[P+](c1ccccc1)(c1ccccc1)c1ccccc1)O2 (stereo not given)
active: NCI-H23 lung -16.5% | NCI-H226 lung -6.94% | NCI-H322M lung 0.982% | HOP-62 NSCLC -67.7% | NCI-H460 lung -69% | HOP-92 NSCLC -82.7% | NCI-H522 lung -25.9% | A549/ATCC NSCLC -2.64% | 786-0 renal -49.7% | COLO 205 colon -52.9%

O=S(=O)(Nc1ccc(Br)cc1)c1ccc(-c2cnc(C3CC3)o2)cc1
inactive: NCI-H23 lung 40.8% | NCI-H226 lung 67.3% | NCI-H322M lung 61.9% | HOP-62 NSCLC 27.1% | NCI-H460 lung 12.8% | HOP-92 NSCLC 43% | NCI-H522 lung 11% | A549/ATCC NSCLC 40.1% | 786-0 renal 37.8% | COLO 205 colon 23.9%

COC(=O)c1cc(-c2cc(OC)c(OC)c(OC)c2)[nH]c1N/N=C/c1c(Cl)cccc1Cl
inactive: NCI-H226 lung 72.5% | NCI-H322M lung 45.3% | A549/ATCC NSCLC 28.1% | COLO 205 colon 56.1%
active: NCI-H23 lung -15.6% | HOP-62 NSCLC -43.9% | NCI-H460 lung 2.31% | HOP-92 NSCLC -34.8% | NCI-H522 lung -45.3% | 786-0 renal -44.4%

Nc1ncnc2c1N=C(c1ccc([N+](=O)[O-])cc1)CC(c1ccc3c(c1)OCO3)N2 (stereo not given)
inactive: NCI-H23 lung 83.8% | NCI-H226 lung 86.5% | NCI-H322M lung 87.3% | HOP-62 NSCLC 86.6% | NCI-H460 lung 96.2% | HOP-92 NSCLC 34% | NCI-H522 lung 84.9% | A549/ATCC NSCLC 96.6% | 786-0 renal 98.7% | COLO 205 colon 96.2%

COC(=O)c1nc(-c2ccccc2)oc1S(=O)(=O)NCC(c1ccc(Cl)cc1)N1CCCCC1 (stereo not given)
inactive: NCI-H23 lung 84.4% | NCI-H226 lung 88.5% | NCI-H322M lung 97.2% | HOP-62 NSCLC 90.9% | NCI-H460 lung 85.6% | HOP-92 NSCLC 48.8% | NCI-H522 lung 25.6% | A549/ATCC NSCLC 85.3% | 786-0 renal 59.8% | COLO 205 colon 72.1%

CCCCCC(C)(O)C(C(=O)O)c1ccccc1 (stereo not given)
inactive: NCI-H23 lung 107% | NCI-H226 lung 104% | NCI-H322M lung 104% | HOP-62 NSCLC 101% | NCI-H460 lung 109% | HOP-92 NSCLC 94.1% | NCI-H522 lung 95% | A549/ATCC NSCLC 99.6% | 786-0 renal 99.2% | COLO 205 colon 118%

O=C(CN1C(=O)c2ccccc2S1(=O)=O)Nc1nc(-c2cc3ccccc3oc2=O)cs1
inactive: NCI-H23 lung 110% | NCI-H226 lung 94.4% | NCI-H322M lung 97.3% | HOP-62 NSCLC 105% | NCI-H460 lung 105% | HOP-92 NSCLC 96.4% | NCI-H522 lung 92.2% | A549/ATCC NSCLC 104% | 786-0 renal 91.8% | COLO 205 colon 117%

C#C[C@]1(O)CC[C@H]2[C@@H]3CC=C4c5sc(-c6cccc(C)c6)nc5CC[C@]4(C)[C@H]3CC[C@@]21C
inactive: NCI-H23 lung 73% | NCI-H226 lung 91.1% | NCI-H322M lung 66.1% | HOP-62 NSCLC 83.4% | NCI-H460 lung 76.6% | HOP-92 NSCLC 49.6% | NCI-H522 lung 70% | A549/ATCC NSCLC 75.4% | 786-0 renal 32.8% | COLO 205 colon 107%

COc1ccc(S(=O)(=O)NC2c3ccccc3CC2O)cc1OC (stereo not given)
inactive: NCI-H23 lung 103% | NCI-H226 lung 102% | NCI-H322M lung 109% | HOP-62 NSCLC 102% | NCI-H460 lung 109% | HOP-92 NSCLC 109% | NCI-H522 lung 99% | A549/ATCC NSCLC 102% | 786-0 renal 104% | COLO 205 colon 119%

CCOC(=O)c1c(N)sc2cc(O)ccc12
inactive: NCI-H23 lung 95.2% | NCI-H226 lung 110% | NCI-H322M lung 91.1% | HOP-62 NSCLC 104% | NCI-H460 lung 112% | HOP-92 NSCLC 121% | NCI-H522 lung 80% | A549/ATCC NSCLC 99.7% | 786-0 renal 104% | COLO 205 colon 112%

Cn1ncc(CC(=O)O)c1-n1nnc2cc(Cl)ccc2c1=O
inactive: NCI-H23 lung 102% | NCI-H226 lung 95.2% | NCI-H322M lung 80.3% | HOP-62 NSCLC 105% | NCI-H460 lung 108% | HOP-92 NSCLC 105% | NCI-H522 lung 97.3% | A549/ATCC NSCLC 97.3% | 786-0 renal 96.6% | COLO 205 colon 118%

COc1cc(/C=N/NC(=O)c2ccc3nc(-c4ccc(Cl)cc4)[nH]c3c2)cc(OC)c1OC
inactive: NCI-H23 lung 53.7% | NCI-H226 lung 76% | NCI-H322M lung 87.5% | HOP-62 NSCLC 81.7% | NCI-H460 lung 82.8% | HOP-92 NSCLC 71.7% | NCI-H522 lung 78.3% | A549/ATCC NSCLC 85.8% | 786-0 renal 51.2% | COLO 205 colon 45.7%
